Measurements published in the supplement of paper PMC10849652.
Targets with a hit are over-represented here; the source holds about 7,900 in all. About 0.6% of all pairs of compound and target were hits. A number with no mark means an inactive call.

Experiments:
Experiment in all cases: log2 fold change, soluble protein after heating vs DMSO (PISA); higher = thermal stabilisation; K562 cells, 10 uM, 30 min; active = over 0.2 and 3.5 SD of the protein, either way, in both replicates (recomputed)
[1] = compound: CC[C@@H]1C(=O)N(C)c2cnc(Nc3ccc(C(=O)NC4CCN(C)CC4)cc3OC)nc2N1C1CCCC1
Method in brief: (§1)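 Values are thermal stability changes relative to control samples and are taken from duplicates. They are stated as log2 fold changes. Before quantification by TMTpro 16plex LC-MS/MS with equalised channel sums, K562 cells at 2×10^6 cells/mL were treated with 10 μM compound for 30 min, heated in aliquots for 3 min across 48°C-58°C, pooled, extracted in PBS with 0.5% NP-40 at 4°C, and centrifuged at 21,000xg for 90 min to give the soluble supernatant.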

volasertib = compound: CC[C@@H]1C(=O)N(C)c2cnc(Nc3ccc(C(=O)N[C@H]4CC[C@H](N5CCN(CC6CC6)CC5)CC4)cc3OC)nc2N1C(C)C [volasertib]
Method in brief: as §1

[2] = compound: CC[C@H](C)N1C=C(C2=C(C=C(C=C21)C3=CN=C(C=C3)N4CCNCC4)C(=O)NCC5=C(C=C(NC5=O)C)C)C
Method in brief: as §1

epoxomicin = compound: CC[C@H](C)[C@@H](C(=O)N[C@@H]([C@@H](C)O)C(=O)N[C@@H](CC(C)C)C(=O)[C@]1(CO1)C)NC(=O)[C@H]([C@@H](C)CC)N(C)C(=O)C [epoxomicin]
Method in brief: as §1

[3] = compound: CCn1c(C(=O)N(C2CC2)C2CC2)cc2c3c(ncn3C)c(Nc3cc(C)n(C)n3)nc21
Method in brief: as §1

[4] = compound: CCn1cc(-c2ccnc3[nH]c(-c4cccc(CN(C)C)c4)cc23)c(-c2ccc(NC(=O)N(C)C)cc2)n1
Method in brief: as §1

[5] = compound: CN(C)CC(=O)Nc1ccc2[nH]c(=O)c3ccccc3c2c1
Method in brief: as §1

rosiglitazone = compound: CN(CCOC1=CC=C(C=C1)C[C@H]2C(=O)NC(=O)S2)C3=CC=CC=N3 (racemic) [rosiglitazone]
Method in brief: as §1

[6] = compound: CN1C2=C(C3=C1C(=O)N(N=C3)CC4=CC(=CC=C4)N)SC(=C2)S(=O)C
Method in brief: as §1

[7] = compound: CN1CCC(CNc2ccc3ncc(-c4cccc(OC(F)(F)F)c4)n3n2)CC1
Method in brief: as §1

saracatinib = compound: CN1CCN(CCOc2cc(OC3CCOCC3)c3c(Nc4c(Cl)ccc5c4OCO5)ncnc3c2)CC1 [saracatinib]
Method in brief: as §1

sotrastaurin = compound: CN1CCN(c2nc(C3=C(c4c[nH]c5ccccc45)C(=O)NC3=O)c3ccccc3n2)CC1 [sotrastaurin]
Method in brief: as §1

alvocidib = compound: CN1CC[C@H](c2c(O)cc(O)c3c(=O)cc(-c4ccccc4Cl)oc23)[C@H](O)C1 [alvocidib]
Method in brief: as §1

Tubastatin A = compound: CN1CCc2c(c3ccccc3n2Cc2ccc(C(=O)NO)cc2)C1 [Tubastatin A]
Method in brief: as §1

[8] = compound: CNC(=O)C1=CC=CC=C1NC2=NC(=NC=C2Cl)NC3=C(C=C(C=C3)N4CCOCC4)OC
Method in brief: as §1

defactinib = compound: CNC(=O)c1ccc(Nc2ncc(C(F)(F)F)c(NCc3nccnc3N(C)S(C)(=O)=O)n2)cc1 [defactinib]
Method in brief: as §1

rucaparib = compound: CNCc1ccc(-c2[nH]c3cc(F)cc4c3c2CCNC4=O)cc1 [rucaparib]
Method in brief: as §1

[9] = compound: CNc1nc(-c2ccc3c(N)n[nH]c3c2)cc(N2C[C@@H](C(=O)NC3CCCCC3)CC[C@H]2C)n1
Method in brief: as §1

encorafenib = compound: COC(=O)N[C@@H](C)CNc1nccc(-c2cn(C(C)C)nc2-c2cc(Cl)cc(NS(C)(=O)=O)c2F)n1 [encorafenib]
Method in brief: as §1

[10] = compound: COC(=O)[C@H](CCSC)NC(=O)C1=C(C=C(C=C1)NC[C@H](CS)N)C2=CC=CC=C2
Method in brief: as §1

UniProt O95747, sequence (O95747 whole entry, looked up): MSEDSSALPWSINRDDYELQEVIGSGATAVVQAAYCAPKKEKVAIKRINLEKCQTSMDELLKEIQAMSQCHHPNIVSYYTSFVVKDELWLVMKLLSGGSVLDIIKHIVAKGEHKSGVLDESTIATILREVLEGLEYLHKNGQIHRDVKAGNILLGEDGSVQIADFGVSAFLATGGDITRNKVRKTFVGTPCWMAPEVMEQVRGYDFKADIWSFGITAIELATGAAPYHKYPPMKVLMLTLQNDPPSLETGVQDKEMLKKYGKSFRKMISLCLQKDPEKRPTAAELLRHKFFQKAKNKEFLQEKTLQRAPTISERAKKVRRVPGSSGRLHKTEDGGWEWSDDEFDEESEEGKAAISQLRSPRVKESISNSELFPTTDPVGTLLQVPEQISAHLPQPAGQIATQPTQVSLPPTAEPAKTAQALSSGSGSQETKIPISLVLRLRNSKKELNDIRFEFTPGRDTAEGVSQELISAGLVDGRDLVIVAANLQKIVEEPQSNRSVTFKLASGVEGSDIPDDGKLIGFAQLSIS
UniProt Q96DE0, sequence (Q96DE0 whole entry, looked up): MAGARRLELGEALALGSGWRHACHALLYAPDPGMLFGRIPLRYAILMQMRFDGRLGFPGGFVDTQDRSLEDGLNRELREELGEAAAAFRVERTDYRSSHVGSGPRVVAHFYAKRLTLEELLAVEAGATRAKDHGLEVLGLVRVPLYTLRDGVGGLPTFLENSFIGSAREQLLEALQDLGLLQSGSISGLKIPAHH
UniProt O60313, sequence (O60313 whole entry, looked up): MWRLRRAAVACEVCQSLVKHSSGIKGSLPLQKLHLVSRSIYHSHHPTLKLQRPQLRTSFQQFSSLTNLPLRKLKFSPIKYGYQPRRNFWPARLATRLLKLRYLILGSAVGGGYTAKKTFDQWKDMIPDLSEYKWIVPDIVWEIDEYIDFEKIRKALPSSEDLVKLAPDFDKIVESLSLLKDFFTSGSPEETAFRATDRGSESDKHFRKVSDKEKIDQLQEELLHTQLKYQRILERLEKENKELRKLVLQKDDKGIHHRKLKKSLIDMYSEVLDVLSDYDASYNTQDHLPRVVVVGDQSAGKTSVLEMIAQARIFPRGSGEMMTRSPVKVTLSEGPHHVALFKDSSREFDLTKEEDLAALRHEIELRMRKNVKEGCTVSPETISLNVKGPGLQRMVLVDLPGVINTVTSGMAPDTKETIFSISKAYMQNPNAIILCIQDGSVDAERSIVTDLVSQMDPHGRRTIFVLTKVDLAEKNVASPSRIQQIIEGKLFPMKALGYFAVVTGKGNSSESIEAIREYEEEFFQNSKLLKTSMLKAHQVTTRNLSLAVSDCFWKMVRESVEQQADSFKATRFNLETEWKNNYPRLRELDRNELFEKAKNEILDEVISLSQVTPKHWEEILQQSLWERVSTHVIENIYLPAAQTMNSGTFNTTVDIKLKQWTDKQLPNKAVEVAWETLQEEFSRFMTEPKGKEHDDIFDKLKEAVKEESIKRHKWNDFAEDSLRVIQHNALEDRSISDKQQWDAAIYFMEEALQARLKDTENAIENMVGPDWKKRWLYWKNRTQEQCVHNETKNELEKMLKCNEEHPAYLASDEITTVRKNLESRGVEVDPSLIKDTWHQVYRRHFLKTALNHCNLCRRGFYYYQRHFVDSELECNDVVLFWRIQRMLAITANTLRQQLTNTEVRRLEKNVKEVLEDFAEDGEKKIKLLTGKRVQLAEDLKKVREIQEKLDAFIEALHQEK
UniProt Q9H1E3, sequence (Q9H1E3 whole entry, looked up): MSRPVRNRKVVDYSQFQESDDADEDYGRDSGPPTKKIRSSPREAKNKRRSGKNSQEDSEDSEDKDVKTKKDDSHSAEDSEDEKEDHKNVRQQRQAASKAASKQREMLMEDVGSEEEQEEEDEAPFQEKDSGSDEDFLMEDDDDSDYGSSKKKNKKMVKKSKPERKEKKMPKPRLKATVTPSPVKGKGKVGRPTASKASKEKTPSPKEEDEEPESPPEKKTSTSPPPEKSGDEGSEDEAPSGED
UniProt P03905, sequence (P03905 whole entry, looked up): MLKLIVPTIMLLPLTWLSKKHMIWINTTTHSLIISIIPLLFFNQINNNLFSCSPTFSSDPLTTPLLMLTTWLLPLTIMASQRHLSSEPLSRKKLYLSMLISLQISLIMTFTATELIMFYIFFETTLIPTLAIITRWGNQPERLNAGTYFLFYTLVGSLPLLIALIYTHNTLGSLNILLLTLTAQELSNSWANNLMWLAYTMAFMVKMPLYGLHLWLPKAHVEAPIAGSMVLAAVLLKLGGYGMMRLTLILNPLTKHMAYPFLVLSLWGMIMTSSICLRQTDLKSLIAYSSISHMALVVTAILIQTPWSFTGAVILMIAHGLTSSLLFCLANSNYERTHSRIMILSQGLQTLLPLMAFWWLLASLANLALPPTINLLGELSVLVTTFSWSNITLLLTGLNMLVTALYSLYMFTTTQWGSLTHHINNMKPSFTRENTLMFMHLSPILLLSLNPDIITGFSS
UniProt Q15014, sequence (Q15014 whole entry, looked up): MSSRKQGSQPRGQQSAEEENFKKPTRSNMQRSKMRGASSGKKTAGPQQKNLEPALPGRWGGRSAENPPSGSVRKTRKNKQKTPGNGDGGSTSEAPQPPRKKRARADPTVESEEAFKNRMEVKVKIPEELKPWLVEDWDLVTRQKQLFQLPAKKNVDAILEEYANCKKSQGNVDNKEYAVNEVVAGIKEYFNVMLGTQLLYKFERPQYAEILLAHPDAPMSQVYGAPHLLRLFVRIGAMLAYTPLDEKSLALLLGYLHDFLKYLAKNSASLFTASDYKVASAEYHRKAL
UniProt Q12986, sequence (Q12986 whole entry, looked up): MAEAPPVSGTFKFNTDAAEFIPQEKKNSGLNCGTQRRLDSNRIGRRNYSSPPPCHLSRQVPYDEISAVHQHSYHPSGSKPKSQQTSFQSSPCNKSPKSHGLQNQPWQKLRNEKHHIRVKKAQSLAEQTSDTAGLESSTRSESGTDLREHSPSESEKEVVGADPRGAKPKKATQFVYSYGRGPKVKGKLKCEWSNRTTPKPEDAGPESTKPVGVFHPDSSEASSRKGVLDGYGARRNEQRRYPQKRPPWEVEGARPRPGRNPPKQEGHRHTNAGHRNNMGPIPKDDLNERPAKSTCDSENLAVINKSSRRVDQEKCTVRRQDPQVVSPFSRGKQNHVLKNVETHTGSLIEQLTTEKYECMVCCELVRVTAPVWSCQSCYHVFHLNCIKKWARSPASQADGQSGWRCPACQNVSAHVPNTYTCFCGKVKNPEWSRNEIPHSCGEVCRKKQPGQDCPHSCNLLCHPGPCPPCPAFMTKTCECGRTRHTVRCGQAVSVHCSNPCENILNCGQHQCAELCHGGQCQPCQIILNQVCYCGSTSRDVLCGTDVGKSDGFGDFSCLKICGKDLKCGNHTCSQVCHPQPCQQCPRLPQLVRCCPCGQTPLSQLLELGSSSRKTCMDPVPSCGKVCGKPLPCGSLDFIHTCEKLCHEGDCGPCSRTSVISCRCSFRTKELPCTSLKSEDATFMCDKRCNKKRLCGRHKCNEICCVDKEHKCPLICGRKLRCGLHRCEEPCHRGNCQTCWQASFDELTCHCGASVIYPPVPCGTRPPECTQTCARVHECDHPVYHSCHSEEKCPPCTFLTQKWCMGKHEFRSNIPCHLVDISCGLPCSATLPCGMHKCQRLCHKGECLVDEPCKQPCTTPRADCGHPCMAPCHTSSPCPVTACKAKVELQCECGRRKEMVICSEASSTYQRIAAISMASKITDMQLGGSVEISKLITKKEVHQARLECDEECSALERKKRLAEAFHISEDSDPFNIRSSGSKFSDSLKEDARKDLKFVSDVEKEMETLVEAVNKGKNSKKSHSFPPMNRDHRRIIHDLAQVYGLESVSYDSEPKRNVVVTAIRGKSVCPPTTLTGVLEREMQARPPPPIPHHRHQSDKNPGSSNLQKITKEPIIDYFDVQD
UniProt Q9H081, sequence (Q9H081 whole entry, looked up): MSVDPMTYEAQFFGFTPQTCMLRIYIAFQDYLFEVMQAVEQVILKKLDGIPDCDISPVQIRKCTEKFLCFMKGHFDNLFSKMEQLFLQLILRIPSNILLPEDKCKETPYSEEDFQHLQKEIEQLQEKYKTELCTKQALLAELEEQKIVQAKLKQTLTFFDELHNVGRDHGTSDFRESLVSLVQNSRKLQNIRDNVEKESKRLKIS
UniProt Q9BZF1, sequence (Q9BZF1 whole entry, looked up): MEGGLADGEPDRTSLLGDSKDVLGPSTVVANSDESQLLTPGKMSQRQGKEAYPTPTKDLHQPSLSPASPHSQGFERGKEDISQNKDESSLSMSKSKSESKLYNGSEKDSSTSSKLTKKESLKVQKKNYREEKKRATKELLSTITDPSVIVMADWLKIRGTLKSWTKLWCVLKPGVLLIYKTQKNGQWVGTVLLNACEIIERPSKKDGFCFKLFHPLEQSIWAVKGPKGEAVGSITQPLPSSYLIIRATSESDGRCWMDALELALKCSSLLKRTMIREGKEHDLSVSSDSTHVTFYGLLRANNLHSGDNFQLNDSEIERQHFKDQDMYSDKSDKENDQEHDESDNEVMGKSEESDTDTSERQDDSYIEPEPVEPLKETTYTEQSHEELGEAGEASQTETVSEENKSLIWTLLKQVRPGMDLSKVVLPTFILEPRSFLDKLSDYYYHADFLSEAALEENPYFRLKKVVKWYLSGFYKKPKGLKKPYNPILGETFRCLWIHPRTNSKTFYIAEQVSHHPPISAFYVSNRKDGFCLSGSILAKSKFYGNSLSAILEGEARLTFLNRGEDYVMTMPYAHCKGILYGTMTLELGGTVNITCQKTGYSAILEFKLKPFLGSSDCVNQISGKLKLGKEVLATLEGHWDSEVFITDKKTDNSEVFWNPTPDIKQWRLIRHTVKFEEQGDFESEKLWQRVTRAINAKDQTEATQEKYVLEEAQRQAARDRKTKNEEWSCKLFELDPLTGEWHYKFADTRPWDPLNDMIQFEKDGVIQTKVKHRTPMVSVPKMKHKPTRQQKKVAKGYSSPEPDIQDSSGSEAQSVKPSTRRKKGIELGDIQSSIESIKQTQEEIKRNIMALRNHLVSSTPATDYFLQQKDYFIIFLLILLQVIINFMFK

| Target | log2 fold change [1] | log2 fold change (volasertib) | log2 fold change [2] | log2 fold change (epoxomicin) | log2 fold change [3] | log2 fold change [4] | log2 fold change [5] | log2 fold change (rosiglitazone) | log2 fold change [6] | log2 fold change [7] | log2 fold change (saracatinib) | log2 fold change (sotrastaurin) | log2 fold change (alvocidib) | log2 fold change (Tubastatin A) | log2 fold change [8] | log2 fold change (defactinib) | log2 fold change (rucaparib) | log2 fold change [9] | log2 fold change (encorafenib) | log2 fold change [10] |
| --- | --- | --- | --- | --- | --- | --- | --- | --- | --- | --- | --- | --- | --- | --- | --- | --- | --- | --- | --- | --- |
| NUCKS1 (UniProt Q9H1E3) | -0.061 | -0.012 | -0.028 | 0.016 | 0.033 | 0.014 | -0.073 | 0.001 | -0.043 | -0.083 | 0.006 | 0.075 | 0.115 | -0.006 | -0.167 | 0.048 | 0.027 | -0.071 | -0.068 | -0.006 |
| NUDT16 (UniProt Q96DE0) | 0.038 | 0.033 | -0.059 | 0.009 | -0.019 | -0.073 | -0.011 | -0.048 | -0.069 | -0.035 | 0.063 | -0.031 | -0.075 | 0.009 | -0.057 | -0.024 | 0.009 | -0.004 | -0.017 | -0.05 |
| ORC3 isoform 2 (UniProt Q9UBD5) | -0.046 | -0.396 | 0.044 | 0.181 | -0.053 | -0.017 | 0.067 | 0.059 | -0.034 | -0.376 | 0.001 | 0.011 | -0.299 | 0.006 | -0.078 | -0.288 | 0 | 0.014 | 0.288 | 0.06 |
| NFX1 (UniProt Q12986) | 0.029 | 0.15 | -0.001 | -0.144 | 0.029 | 0.232 | -0.216 | 0.138 | 0.128 | 0.197 | -0.246 | -0.09 | 0.08 | -0.001 | 0.014 | 0.009 | 0.269 | -0.237 | -0.01 | 0 |
| OXSR1 (UniProt O95747) | -0.122 | -0.274 (active) | 0.049 | 0.03 | -0.018 | -0.077 | 0.043 | 0.053 | 0.008 | -0.24 (active) | -0.048 | 0.004 | -0.094 | 0.038 | -0.061 | -0.093 | 0.001 | 0.033 | 0.042 | -0.051 |
| MIS12 (UniProt Q9H081) | -0.072 | -0.36 (active) | 0.012 | 0.026 | -0.034 | -0.007 | 0.055 | 0.04 | -0.107 | -0.039 | 0.04 | -0.014 | -0.145 | 0.031 | 0.002 | -0.143 | 0.021 | -0.006 | 0.021 | -0.052 |
| MT-ND4 (UniProt P03905) | 0 | -0.102 | -0.028 | 0 | -0.071 | 0.391 (active) | -0.025 | 0.159 | -0.065 | 0.029 | 0.048 | -0.025 | -0.022 | 0.061 | 0.053 | -0.143 | -0.077 | -0.145 | 0.058 | 0.057 |
| MRPS25 (UniProt P82663) | 0.031 | -0.057 | 0.145 | -0.126 | -0.091 | -0.295 | -0.056 | -0.042 | 0.074 | 0.036 | -0.097 | -0.059 | -0.039 | 0.084 | -0.021 | -0.072 | 0.129 | 0.233 | -0.016 | -0.017 |
| MORF4L2 (UniProt Q15014) | 0.074 | 0.023 | 0.014 | 0.085 | 0.014 | 0.075 | -0.125 | -0.051 | 0.12 | 0.076 | -0.002 | -0.01 | 0.022 | 0.136 | -0.003 | 0.011 | 0.056 | -0.1 | 0.04 | 0.066 |
| OXA1L (UniProt Q15070) | -0.067 | -0.014 | -0.015 | -0.046 | 0.013 | -0.012 | -0.019 | 0.016 | -0.027 | -0.221 (active) | 0.018 | 0.003 | -0.01 | -0.036 | 0.004 | 0.005 | -0.029 | -0.054 | -0.027 | 0.031 |
| MRPS31 (UniProt Q92665) | 0.056 | 0 | 0.036 | -0.015 | -0.036 | 0.014 | -0.054 | -0.018 | 0 | 0.052 | 0.031 | -0.088 | 0.04 | 0.053 | 0.025 | 0.027 | 0.031 | 0.078 | 0.041 | 0.016 |
| NANS (UniProt Q9NR45) | 0.015 | -0.013 | 0.032 | 0.016 | 0.04 | -0.041 | 0.009 | 0.032 | -0.434 (active) | 0.034 | 0.022 | -0.058 | -0.091 | -0.026 | 0.034 | -0.033 | -0.084 | 0.051 | 0.004 | -0.015 |
| MRPS9 (UniProt P82933) | 0.094 | 0.109 | 0.076 | -0.009 | -0.082 | 0.027 | -0.004 | 0.012 | 0.071 | 0.001 | -0.064 | -0.072 | 0.043 | 0.04 | 0.013 | 0.056 | 0.087 | 0.136 | 0.05 | -0.081 |
| OPA1 isoform 2 (UniProt O60313) | -0.187 | -0.264 | 0.039 | 0.027 | -0.047 | -0.081 | 0.023 | 0.07 | -0.013 | -0.347 (active) | -0.072 | -0.005 | -0.047 | 0.054 | -0.047 | -0.024 | -0.001 | 0.064 | 0.056 | -0.047 |
| NDUFA9 (UniProt Q16795) | -0.082 | -0.26 (active) | 0.073 | 0.03 | -0.029 | -0.053 | 0.035 | 0.064 | -0.017 | -0.367 (active) | -0.003 | -0.008 | -0.022 | -0.013 | -0.034 | -0.011 | -0.038 | 0.036 | 0.048 | -0.004 |
| OSBPL8 (UniProt Q9BZF1) | -0.068 | -0.026 | 0.062 | -0.118 | 0.271 | 0.061 | 0.055 | 0.031 | 0.09 | -0.114 | -0.175 | -0.054 | -0.011 | 0.078 | 0.11 | 0.025 | 0.232 | 0.488 (active) | 0.167 | -0.078 |
